# Screening results: PubChem BioAssay, Sanford-Burnham Center for Chemical Genomics
# CYP2C9 inhib: blocks human cytochrome P450 2C9; 96,000 compounds, 20% hits; inhibition, % at 5 µM; P11712; CYP2C9 Supersomes, luciferin-H conversion, luminescence;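 active = blocking of liver enzyme CYP2C9 beyond about 50% at 5 µM, limit read from the data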
# Target sequence (P11712 whole entry, looked up): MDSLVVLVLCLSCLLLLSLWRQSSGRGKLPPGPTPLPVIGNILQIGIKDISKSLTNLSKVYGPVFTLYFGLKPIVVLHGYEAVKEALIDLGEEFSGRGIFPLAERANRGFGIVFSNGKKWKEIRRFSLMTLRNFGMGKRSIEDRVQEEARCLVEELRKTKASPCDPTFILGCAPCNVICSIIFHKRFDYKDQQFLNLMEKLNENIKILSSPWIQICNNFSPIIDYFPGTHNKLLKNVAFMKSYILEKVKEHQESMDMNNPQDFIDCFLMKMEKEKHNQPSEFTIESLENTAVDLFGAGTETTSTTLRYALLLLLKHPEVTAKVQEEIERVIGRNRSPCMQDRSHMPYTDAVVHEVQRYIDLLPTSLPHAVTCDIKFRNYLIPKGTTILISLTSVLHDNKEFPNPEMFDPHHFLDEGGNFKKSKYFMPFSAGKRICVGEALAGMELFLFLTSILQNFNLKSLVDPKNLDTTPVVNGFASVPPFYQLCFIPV
# CYP2C19 act: activators of human cytochrome P450 2C19. 96,000 tested, under 10 active. activation factor at 5 µM. P33261. recombinant CYP2C19, luciferin-H EGE luminescence; active compounds read high; 0 = fully inhibited enzyme, 1 = untreated enzyme;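 active = activation factor of at least 2 at 5 µM in the primary screen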;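 note: 0 = wells with 2.5 mM tranylcypromine and 1 = vehicle-only wells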
# CYP2C9 activ: CYP2C9 (human) activation. recombinant CYP2C9, luciferin-H conversion, luminescence; active compounds read high; factor 1 = untreated enzyme, 0 = blocked. activation factor at 5 µM. 96,000 compounds, 1.4% hits. P11712;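 active = activation factor of 2 or more for CYP2C9 at a 5 µM dose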;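 note: 0 = sulfaphenazole-blocked wells and 1 = vehicle-only wells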
# CYP2C19 inh: blocks human cytochrome P450 2C19 | P33261 | CYP2C19 Supersomes, luciferin-H EGE luminescence, 30 min | inhibition, % at 5 µM | 96,000 compounds, 21% hits | AID 778;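 active = CYP2C19 inhibition above a set limit at 5 µM in the primary screen, cut at about 50% in these data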;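 note: plate controls were negative control wells for no effect and 2.5 mM tranylcypromine positive control for full effect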
# PLAP act: activators of human placental alkaline phosphatase; activation fold at 20 µM; P05187; AID 696; 96,000 compounds, 1.2% hits; purified PLAP enzyme, luminescent substrate read-out; active compounds read high; in the data active = activation fold above about 2
# * = called active by the depositor; · = not tested or not shown. Sampled rows, rich in hits. Any-hit rate of the full collection: about 31%.
SMILES,CYP2C9 inhib,CYP2C19 act,CYP2C9 activ,CYP2C19 inh,PLAP act
COc1cc(OC)c2nc(C)c3c(c2c1)N(c1ccc(O)cc1)CC3,0,0.7,1,27,0.7
COc1ccc(-c2cn3c(C)c(C(=O)N4CCN(c5ccc(F)cc5)CC4)sc3n2)cc1,-4,1,1,-2,0.9
COc1ccccc1N=c1sc2ccccc2n1C,42,0.2,0.6,77*,1
Cc1ccc(OCc2nnc(SCC(=O)C(C)(C)C)n2Cc2ccco2)cc1,74*,0.8,0.3,20,1.4
CC(C)c1ccc(CNc2ccc(N3CCOCC3)cc2)cc1,0,0,1,95*,1.3
COc1ccc(-c2nnc(SCC(=O)N3CCCCC3)o2)c(OC)c1,-23,1,1.2,-3,1.3
CCN(CC)Cc1c(O)ccc2c(=O)c(Oc3ccccc3OC)coc12,5,1,1,4,1
CC(/C=C/c1cccs1)=C\C(=O)O,-1,1.1,1,-13,1.1
CCN(CC(=O)Nc1ccc2c(c1)CCC2)Cc1nc2ccccc2c(=O)[nH]1,89*,0.1,0.1,92*,2.6*
Cc1ccc(NC(=O)C(=O)NNC(=O)c2ccccc2C)cc1Cl,-17,0.9,1.2,9,1.5
Cc1ccc(N(C(=O)c2ccc3c(c2)OCO3)C2C=CS(=O)(=O)C2)cc1 (stereo unspecified),22,0.6,0.8,44,1
N#Cc1c(N)n(CCCN2CCOCC2)c2nc3ccccc3nc12,32,0.1,0.7,89*,1.4
Cc1ccccc1NS(=O)(=O)c1ccc(OCC(=O)NCc2ccco2)cc1,61*,0.9,0.4,12,1.1
COc1ccc(OC)c(S(=O)(=O)N(C)CC(=O)Nc2ccc3c(c2)OCO3)c1,87*,0.2,0.1,83*,0.8
COc1ccccc1N(C(=O)c1snc(C(N)=O)c1N)C(C(=O)NC1CCCC1)c1ccco1 (stereo unspecified),40,0.4,0.6,62*,1.6
COc1ccc(NC(=O)C2CCCCN2S(=O)(=O)c2ccc(F)cc2)c(OC)c1 (stereo unspecified),26,0.6,0.7,43,1
CC(CCc1ccccc1)NC(=O)c1ccc(C(=O)NC(C)CCc2ccccc2)cc1 (stereo unspecified),16,0.9,0.8,10,0.2
COc1ccc2nc(SCC(N)=O)cc(C)c2c1,-44,1,1.4,3,0.7
COc1ccc(CCNC(=O)C2CCCN(S(C)(=O)=O)C2)cc1OC (stereo unspecified),-22,1.1,1.2,-14,1
COc1cc(C2/C(=C(\O)c3cc(C)ccc3C)C(=O)C(=O)N2CCN(C)C)ccc1O (stereo unspecified),-3,0.8,1,16,1.4
Cc1c(NC(=O)/C(C#N)=C/C2CC=CCC2)c(=O)n(-c2ccccc2)n1C (stereo unspecified),-1,1.1,1,-12,1.3
O=S(=O)(Nc1ccccc1)c1ccc(Oc2ncc(C(F)(F)F)cc2Cl)cc1,21,0.9,0.8,7,1.1
CCc1nc(SCc2cc(Cl)ccc2OC)n[nH]1,52*,0.1,0.5,94*,2.2*
CCC(=O)NC(Nc1cccc(C)n1)(C(F)(F)F)C(F)(F)F,2,1,1,-2,1
Cc1cccc2cc(CN(Cc3ccco3)C(=O)Nc3cccc(C#N)c3)c(Cl)nc12,95*,0.4,0.1,62*,1
SMILES,CYP2C9 inhib,CYP2C19 act,CYP2C9 activ,CYP2C19 inh,PLAP act
COc1ccc(OC)c(C2=NO[C@@H]3C(=O)N(c4cc(Cl)ccc4OC)C(=O)[C@H]23)c1,23,0.4,0.8,62*,1.7
CCC(=O)Nc1nnc(-c2ccco2)o1,-5,1.1,1,-8,0.9
Cc1cccc(NC(=O)C2CCN(S(=O)(=O)c3cccc4nsnc34)CC2)n1,4,0.6,1,41,1.1
Cc1ccc2c(c1)c1c(n2CC(O)Cn2c(C)nc3ccccc32)/C(=N\O)CCC1 (stereo unspecified),96*,0.5,0,54*,1.5
COc1ccc(CN2C(=O)C(O)(CC(=O)c3ccc4c(c3)OCO4)c3ccccc32)cc1OC (stereo unspecified),9,0.8,0.9,19,1.3
CCOc1ccc(N(C(C)C(=O)NC2CCCCCC2)S(C)(=O)=O)cc1 (stereo unspecified),27,0.8,0.7,18,1
O=C(NC1CCCCC1)C1CCCN(S(=O)(=O)c2cnc[nH]2)C1 (stereo unspecified),28,0.4,0.7,60*,1
CCOC(=O)c1oc2cccc(O)c2c1CN(Cc1ccccc1)C(C)=O,25,0.3,0.7,67*,1
O=C(NCc1ccccc1)c1ccccc1OCC(=O)N1CCCCC1,100*,0.3,0,73*,0.8
CC1CCN(C(=O)c2cc(-c3ccccc3O)on2)CC1,-19,0.3,1.2,67*,1
CSc1nc(C)cc(OCC(=O)n2nc(C)cc2C)n1,5,0.6,1,39,1
O=C(c1cccc(OC(F)F)c1)N1CCN(c2ncccn2)CC1,68*,0.5,0.3,48,1.2
CC(C)OC(=O)/C(=C\C=C\c1ccccc1)NC(=O)c1ccccc1,9,0.9,0.9,9,0.9
CCCCOC(=O)C1=C(C)Nc2nnnn2C1c1ccccc1Cl (stereo unspecified),-7,1.1,1.1,-12,0.8
COc1ccc(N(C(=O)c2cccc(OC)c2OC)C2C=CS(=O)(=O)C2)c(OC)c1 (stereo unspecified),-14,1.1,1.1,-8,1
Cc1ccc(NC(=O)CSc2nnc(Cn3cnc4ccccc43)o2)cc1,65*,0.6,0.4,36,1.3
CCOC(=O)c1cc2sccc2n1CC(=O)N1CCN(C(=O)c2ccco2)CC1,41,0.7,0.6,30,1.5
CC(C)(C)OC(=O)NNC(=O)c1ccc(Cl)cc1,24,0.5,0.8,46,1.1
O=C(COc1ccccc1)Nc1nnc(-c2ccccc2)o1,36,0.9,0.6,6,1
Cc1nc2[nH]c(=O)c3c(n2n1)NC1=C(C(=O)CC(C)(C)C1)C3c1ccccc1 (stereo unspecified),67*,1,0.3,0,1.1
CC(=O)N(CC1CCCO1)c1nnc(-c2cnccn2)s1 (stereo unspecified),-3,1,1,1,0.9
CCSc1nc(N2CCOCC2)c2c(c1C#N)CCCC2,91*,0.3,0.1,70*,0.9
COCCN(CCOC)S(=O)(=O)c1ccc(C(=O)Nc2nc(C)c(C(C)=O)s2)cc1,-8,1.1,1.1,-13,1
Cc1ccc(CSc2nnc(-c3cccnc3)o2)cc1,58*,0.3,0.4,70*,1.1
COc1cccc(/C(C#N)=C/c2c(-c3ccc(Cl)cc3)nc3c(C)cccn23)c1,70*,0.4,0.3,55*,1.2
COc1ccc(S(=O)(=O)Nc2cc(C(=O)NCCC(C)C)ccc2N2CCOCC2)cc1,61*,0.5,0.4,46,1.3
